SMILES strings stand for the structures. The campaign covered roughly 360,000 compounds. About 3,900 (1.1%) were called active. The sample as a whole holds a higher share of actives than the screen did. Unmarked numbers belong to inactive results.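 The calls were made as follows: active = mean replicate inhibition score of at least 50 and every replicate individually at or above 50; inconclusive = only one of the two criteria met; inactive = mean below 50 and not all replicates reaching 50.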

This experiment in a line: blockers of JRFL envelope-mediated fusion – HeLa-JRFL effector, CEM21 target cells, luciferase, primary screen (AID 651610).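 Also: 0% = plate neutral controls and 100% = maraviroc near 300 nM.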 As to conditions: HeLa-JRFL Env/CEM21 cell fusion, stronger effect = higher value; at 16.7 µM unless noted.
Regarding `CC(C)CC#Cc1ccc2c(c1)O[C@H](CN(C)Cc1ccncc1)[C@H](C)CN([C@H](C)CO)S2(=O)=O`, the inhibition was 12.7%. For `COc1ccc(NC(=O)N(C)C[C@H]2Oc3ccc(NC(=O)NC(C)C)cc3CC(=O)N([C@H](C)CO)C[C@H]2C)cc1` the value was 2.47%; for `C[C@H]1CN([C@@H](C)CO)S(=O)(=O)c2ccc(Br)cc2O[C@H]1CN(C)Cc1ccccn1`, 16.3%; for `O=C(NCC(F)(F)F)[C@H]1[C@H](CO)[C@H]2Cn3c(ccc(-c4ccncc4)c3=O)[C@H]2N1Cc1ccncc1`, -9.96%. For the compound `O=C(Cc1ccccn1)NCC[C@H]1CC[C@@H](NS(=O)(=O)c2ccc(F)cc2)[C@H](CO)O1`, the inhibition was -7.4%.

As for `C[C@@H]1CN([C@@H](C)CO)C(=O)Cc2cc(NC(=O)C3CCCCC3)ccc2O[C@@H]1CN(C)CC1CCCCC1`, the inhibition was -8.61%. Consider `NS(=O)(=O)c1ccc2nc(NC(=O)C3=COCCO3)sc2c1`, for which the inhibition was -13.9% [at 12.3 µM]. For `COc1ccc(CCNc2ncnc3nc[nH]c23)cc1OC` the value was 18% [at 12.3 µM].

Consider `CC1(C)OC(=O)C2=C(CC(CCc3ccccc3)OC2c2ccc(Cl)cc2)O1` (configuration not stated), for which the inhibition is -17.2% [at 12.3 µM].

For `CO[C@H]1CN(C)C(=O)c2cc(NS(=O)(=O)c3ccccc3)ccc2OC[C@H](C)N(C(=O)NC(C)C)C[C@@H]1C`, the inhibition was -19%. In the case of `C[C@H]1CN([C@@H](C)CO)C(=O)Cc2cc(NC(=O)C3CC3)ccc2O[C@@H]1CN(C)S(=O)(=O)c1cccs1`, the inhibition was -4.09%. For the compound `CCOC(=O)[C@@H]1[C@H]2COc3ccc(Br)cc3[C@H]2N2C(=O)N(c3ccc(C)cc3)C(=O)[C@@]12C`, the inhibition was -52.6% [at 12.3 µM]. The result for `COc1ccc(NCCc2ccccn2)cc1` reads -6.27% [at 12.3 µM].

As to `O=C(CCS(=O)(=O)c1ccccc1)NC1CCCC1`, the inhibition is 11.3% [at 12.3 µM].

As for `CCN1C[C@@H]2[C@@H]3C(=O)N(Cc4ccccc4)C(=O)[C@@H]3[C@](C)(C1=O)N2C(=O)c1ccc(C(C)(C)C)cc1`, the inhibition was -9.05% [at 12.3 µM].

Turning to `CC(C)NC(=O)N(C)C[C@H]1Oc2ncc(C#CC3CCCCC3)cc2C(=O)N([C@H](C)CO)C[C@@H]1C`, the inhibition was 5.6%. For `O=C(C[C@@H]1CC[C@H](NC(=O)Nc2cc(F)ccc2F)[C@H](CO)O1)NCc1ccncn1`, the inhibition was 1.2%. With `Cn1c(Nc2cccc(Cl)c2)nc2ccccc21`, the inhibition is -29.5% [at 12.3 µM]. In the case of `COc1ccccc1S(=O)(=O)N[C@@H]1CC[C@@H](CCNC(=O)C2CCCCC2)O[C@@H]1CO`, the inhibition is -6.59%.

Turning to `Cc1ccc(S(=O)(=O)Nc2ccc3ncccc3c2)cc1`, the inhibition is 60.8% [at 12.3 µM] (active). Regarding `CCOc1ccc(N2C(=O)CC(N(CCc3ccc(OC)c(OC)c3)C(=S)Nc3ccccc3)C2=O)cc1` (configuration not stated), the inhibition is 58.4% [at 12.3 µM] (active). The result for `CO[C@@H]1CN(C)C(=O)c2cc(NC(=O)C3CCOCC3)ccc2OC[C@H](C)N(C)C[C@H]1C` reads 0.584%.

With `COc1cccc2c1C(=O)c1c(O)c3c(c(O)c1C2=O)CC(O)(C(C)=NNC(=O)c1ccc(Cl)c(Cl)c1)CC3OC1CC(N)C(O)C(C)O1` (configuration not stated), the inhibition was 86% [at 12.3 µM] (active). The result for `COc1ccc(NC(=O)Nc2ccc3c(c2)C(=O)N([C@H](C)CO)C[C@@H](C)[C@@H](CN(C)C(=O)NC(C)C)OCCCC[C@H](C)O3)cc1` reads -15.9%; that for `C[C@@H]1CN([C@H](C)CO)S(=O)(=O)c2ccc(C#CCN(C)C)cc2O[C@@H]1CN(C)C`, 5.39%.

As for `CSc1ccc(Oc2cccc3c2S(=O)(=O)N([C@H](C)c2ccccc2)C[C@@H](COCc2ccccc2)O3)cc1C`, the inhibition is 10.8% [at 12.3 µM].

Turning to `CCOC(=O)N1CCN(Cc2nc(Cc3cccc(C(F)(F)F)c3)no2)CC1`, the inhibition is -3.49% [at 12.3 µM].

With `Cc1cccc(C)c1-n1nnnc1C(CCc1ccccc1)N1CCN(C/C=C/c2ccccc2)CC1` (configuration not stated), the inhibition was -59.3% [at 12.3 µM].

In the case of `CO[C@H]1CN(C)C(=O)c2cc(NC(=O)c3ccccc3)ccc2OC[C@H](C)NC[C@H]1C`, the inhibition was -18.7%. The result for `CC(Oc1ccc(-c2ccccc2)c(F)c1)c1ccn(S(=O)(=O)c2cccc3ccccc23)n1` (configuration not stated) reads 58.1% [at 12.3 µM] (active); that for `CC(C)(C)OC(=O)CNC(=O)c1[nH]cnc1C(=O)N[C@@H](Cc1ccccc1)C(=O)OCc1ccccc1`, 6.73% [at 12.3 µM]; that for `CCC(CC)c1nnc(NC(=O)C2=COCCO2)s1`, -12% [at 12.3 µM]. Take `NC(=O)CSc1nnc(NC(=O)c2ccc(Br)o2)s1`: the inhibition is -7.67% [at 12.3 µM]. As for `Cc1ccccc1S(=O)(=O)N[C@H]1CC[C@H](CCn2cc(-c3ccc(F)cc3)nn2)O[C@H]1CO`, the inhibition is 4.55%. With `COc1ccc2c3c([nH]c2c1)[C@@H](CO)N(C(=O)c1ccccc1)CC31CCN(Cc2cccnc2)CC1`, the inhibition is -8.66%.

In the case of `CCOC(=O)C1=CC[C@@H](c2ccccc2)N(S(=O)(=O)c2ccc(C)cc2)[C@H]1c1ccc(CC)cc1`, the inhibition is 44.3% [at 12.3 µM]. `C[C@H](CO)N1C[C@H](C)[C@@H](CN(C)S(=O)(=O)c2cccs2)OCCCC[C@H](C)Oc2ccc(NS(=O)(=O)c3ccccc3)cc2C1=O`: the inhibition is -0.163%. As for `C[C@H](CO)N1C[C@H](C)[C@@H](CN(C)Cc2ccc(Oc3ccccc3)cc2)Oc2ccc(NS(=O)(=O)c3ccc(F)cc3)cc2CC1=O`, the inhibition was 6.63%. The result for `Cc1noc(C)c1NC(=O)N(C)C[C@@H]1OCCCC[C@@H](C)Oc2ccc(NC(=O)C3CCCCC3)cc2C(=O)N([C@H](C)CO)C[C@@H]1C` reads -14%; that for `O=C(NC(c1ccc(Cl)cc1)c1cnccn1)C1CCN(Cc2ccc(Cl)cc2)CC1` (configuration not stated), 16.4% [at 12.3 µM]; that for `O=c1c2c3c(sc2n(CCN2CCCC2)c(=O)n1Cc1ccccc1)CCCCC3`, 46.8% [at 12.3 µM]. For the compound `COc1ccc(S(=O)(=O)N(C)C[C@@H]2OCCCC[C@@H](C)Oc3ccc(NS(=O)(=O)c4ccccc4)cc3C(=O)N([C@@H](C)CO)C[C@H]2C)cc1`, the inhibition is -2.53%. With `CCSc1nc(-c2ccc(OC)cc2)cc(-c2ccc(OC)cc2)c1C#N`, the inhibition was 66% [at 12.3 µM] (active). As to `C[C@@H]1Cn2cnc(C(=O)Nc3ccc(CNC(=O)OC(C)(C)C)cc3)c2C(=O)N1`, the inhibition is 58.6% [at 12.3 µM] (active). `C[C@@H]1CCCCO[C@H](CN(C)Cc2ccc(C(F)(F)F)cc2)[C@H](C)CN([C@@H](C)CO)C(=O)c2cc(N(C)C)ccc2O1`: the inhibition was 6.26%.

Turning to `COc1ccc([Si](C)(C)[C@@H]2[C@@H](CCO)O[C@]3(C(=O)N(Cc4cccc(N5CCCCC5=O)c4)c4ccccc43)[C@H]2C)cc1`, the inhibition is -10.1%. For `O=C(NCC[C@H]1CC[C@@H](NC(=O)C2CCCCC2)[C@@H](CO)O1)c1ccc(F)cc1` the value was -1.25%; for `CCOC(=O)C1=C(CN2CCc3ccccc32)NC(=O)NC1c1cc(C)ccc1C` (configuration not stated), -13.6% [at 12.3 µM]. Turning to `C[C@@H]1CCCCO[C@H](CN(C)S(=O)(=O)c2cccs2)[C@H](C)CN([C@H](C)CO)C(=O)c2cc(NC(=O)c3ccccc3)ccc2O1`, the inhibition was 21.5%. Turning to `O=C(NCc1ccccc1)[C@H]1CCCN1C(=O)[C@@H]1CCCN1C(=O)c1ccc(Cl)cc1Cl`, the inhibition is -35.2% [at 12.3 µM]. Regarding `O=C(CSc1nnc(Cc2ccccc2)n1-c1ccccc1)N1CCOCC1`, the inhibition was -26.5% [at 12.3 µM]. In the case of `CCOC(=O)C1=C(c2ccc(OC)cc2)C(=O)c2ccccc2C1=O`, the inhibition was 74.3% [at 12.3 µM] (active). Turning to `CNC[C@H]1Oc2ncc(-c3ccccc3F)cc2C(=O)N([C@H](C)CO)C[C@H]1C`, the inhibition is 10.5%. On to `CCS(=O)(=O)Nc1ccc2c(c1)C(=O)N(C)[C@H]1CC[C@H](CC(=O)NCc3ccccc3F)O[C@H]1CO2`, for which the inhibition was -0.764%. The result for `CN(C)CCCNC(=O)C[C@@H]1C=C[C@H](NC(=O)Cc2cccnc2)[C@H](CO)O1` reads 12.3%.

For `Cc1nc(Nc2ccc(S(=O)(=O)N3CCCC3)cc2)c2nnn(Cc3ccccc3)c2n1`, the inhibition was 11.3% [at 12.3 µM]. For `COc1cccc(/C=N/Nc2ncc(C(F)(F)F)cc2Cl)c1O` the value was 74.7% [at 12.3 µM] (active). As for `COc1ccc(NC(=O)N(C)C[C@@H]2Oc3ccc(NC(=O)CCN4CCOCC4)cc3C(=O)N([C@@H](C)CO)C[C@H]2C)cc1`, the inhibition is -19.9%.

On to `COc1ccccc1NC(=O)CSc1nnc(-c2ccoc2C)n1CCc1ccccc1`, for which the inhibition is 62.4% [at 12.3 µM] (active). For the compound `CCCCCCSc1ccc([C@@H]2[C@H]3C(=O)N(CC)C(=O)[C@H]3[C@]3(C(=O)OC)CCCCN23)cc1`, the inhibition is 8.61% [at 12.3 µM]. For `Cc1ccc(S(=O)(=O)N2C[C@@H]3CCCC[C@@H]3[C@@H](C)[C@H]2c2cn(Cc3ccccc3)c3ccc(F)cc23)cc1`, the inhibition was 77% [at 12.3 µM] (active). With `CN(C)C(=O)C[C@H]1C=C[C@@H](NC(=O)C2CCC2)[C@@H](CO)O1`, the inhibition is 24.4%.

With `Cc1noc(C)c1C(=O)NCC1COc2ccccc2O1` (configuration not stated), the inhibition is -5.41% [at 12.3 µM]. As for `CC(=O)Nc1ccc(S(=O)(=O)Nc2ccc(N3CCCCC3)cc2)cc1`, the inhibition was 68.2% [at 12.3 µM] (active). Consider `CS(=O)(=O)Nc1ccc2c(c1)[C@@H]1C[C@H](CC(=O)NCc3cc(F)ccc3F)O[C@@H](CO)[C@@H]1O2`, for which the inhibition is 18.1%.

With `CCc1cnc(N2[C@H](C#N)[C@H](c3ccc(C4=CCCC4)cc3)[C@@H]2CO)s1`, the inhibition is 1.6%.

Turning to `CN(C(=O)CC(NC(=O)c1ccccc1)(c1ccccc1)c1ccccc1)c1ccccc1`, the inhibition was 68.6% [at 12.3 µM] (active).

The record behind these values is PubChem BioAssay AID651610 (Broad Institute, 2012).
